The source of these data is the supplement of paper PMC9262897, “Low-cost anti-mycobacterial drug discovery using engineered E. coli” (Nature Communications, 2022).

Counter-ions that a name gives are not always drawn. ± gives the standard deviation of the averaged measurements.

Common to all, as to assay: growth (OD600 after 10 h); higher = more growth (less inhibition)
The subject of test [1] is E. coli TESEC Alr+ wild-type control. The note with it: compound 0.1 mM; raw OD600 reference: median of DMSO wells 0.241, cell-free background 0.041. How it is done:
(§1)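 TESEC Mtb Alr E. coli, or the Alr+ wild-type control, in 384-well plates with Prestwick library compounds at 0.1 mM and 1% DMSO, across arabinose induction levels of 1E3 to 1E7 nM. Growth is read as OD600 after 10 h at 37 °C in triplicate biological replicates.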

Test [2] concerns E. coli TESEC Mtb Asd. The following applies: compound 0.1 mM. Here is the method:
(§2)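 TESEC E. coli strains in which the native enzyme is deleted and replaced by arabinose-inducible Mtb Asd, DapB, CysH or TrpD, each grown in its selective medium. Strains were screened against the Prestwick library at 0.1 mM and 1% DMSO in 384-well format at low and high arabinose induction. Growth is read as OD600 after 10 h in triplicate.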

Test [3] deals with E. coli TESEC Mtb DapB. The following applies: compound 0.1 mM. Here is the method: as §2
The subject of test [4] is E. coli TESEC Alr+ wild-type control. The note with it: compound 0.1 mM; raw OD600 reference: median of DMSO wells 0.49, cell-free background 0.052. How it is done: (§3)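 TESEC Mtb Alr E. coli (ΔaraC ΔtolC ΔentC Δalr ΔdadX, arabinose-inducible Mtb Alr) or the Alr+ wild-type control strain, grown in defined M9-fructose medium without D-alanine in 96-well plates with Prestwick library compounds at 0.1 mM and 1% DMSO. Low Alr induction is 0.1 µM arabinose and high induction is 10 mM arabinose.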

Test [5] has as its system E. coli TESEC Mtb Alr. The following applies: compound 0.1 mM. Here is the method:
as §3

Test [6] relates to E. coli TESEC Mtb Alr. The note with it: compound 0.1 mM. Here is the method:
as §1
This is another data set of the same source.

[7] abbreviates: arabinose induction (level): High, raw OD600 reference: median of DMSO wells 0.331, cell-free background 0.041.
The mark [8] stands for this setting: arabinose induction (level): Low, raw OD600 reference: median of DMSO wells 0.417, cell-free background 0.041.
[9] abbreviates: arabinose induction (level): High, raw OD600 reference: median of DMSO wells […], cell-free background 0.041.
The mark [10] stands for this setting: arabinose induction (level): Low, raw OD600 reference: median of DMSO wells 0.227, cell-free background 0.041.
Setting [11] is: arabinose 100 nM, raw OD600 reference: median of DMSO wells 0.413, cell-free background 0.052.
Where [12] appears, read: arabinose 10000000 nM, raw OD600 reference: median of DMSO wells […], cell-free background 0.052.
Where [13] appears, read: arabinose 1000 nM, raw OD600 reference: median of DMSO wells 0.294, cell-free background 0.041.
Where [14] appears, read: arabinose 10000 nM, raw OD600 reference: median of DMSO wells 0.264, cell-free background 0.041.
Where [15] appears, read: arabinose 100000 nM, raw OD600 reference: median of DMSO wells 0.201, cell-free background 0.041.
Setting [16] is: arabinose 1000000 nM, raw OD600 reference: median of DMSO wells 0.193, cell-free background 0.041.
Setting [17] is: arabinose 10000000 nM, raw OD600 reference: median of DMSO wells 0.146, cell-free background 0.041.

As for `CC[N+](CC)(CC(=O)Nc1c(C)cccc1C)Cc1ccccc1` [Denatonium benzoate], the growth came out at 0.216 ± 0.0039 in test [1]; 0.401 ± 0.018 in test [2] (setting [7]); 0.46 ± 0.0089 in test [2] (setting [8]); 0.189 ± 0.015 in test [3] (setting [9]); 0.224 ± 0.024 in test [3] (setting [10]); 0.439 ± 0.016 in test [4]. The values for the growth in test [5] (setting [11]) and in test [5] (setting [12]) were 0.402 ± 0.018 and 0.338 ± 0.02, respectively.

`CC(=O)N(CC(C)C(=O)O)c1c(I)cc(I)c(N)c1I` (stereo unspecified) [Iocetamic acid]: the growth in test [1] was 0.213 ± 0.007; in test [2] (setting [7]), 0.36 ± 0.022; in test [2] (setting [8]), 0.268 ± 0.021; in test [3] (setting [9]), 0.202 ± 0.018; in test [3] (setting [10]), 0.202 ± 0.019; in test [4], 0.509 ± 0.026. Moreover, the growth in test [5] (setting [11]) turned out to be 0.183 ± 0.11; in test [5] (setting [12]), 0.397 ± 0.011.

In the case of `CCCCCNC(=N)N/N=C/c1c[nH]c2ccc(OC)cc12` [Tegaserod maleate], the growth in test [1] came out at 0.0464 ± 0.0039; in test [2] (setting [7]), 0.0504 ± 0.0014; in test [2] (setting [8]), 0.0483 ± 0.0011; in test [3] (setting [9]), 0.0474 ± 0.0015; in test [3] (setting [10]), 0.0486 ± 0.0013; in test [4] it was 0.0476 ± 0.00066. Besides, the growth came to 0.0508 ± 0.00065 in test [5] (setting [11]) and 0.0554 ± 0.00072 in test [5] (setting [12]).

`COC(=O)[C@H]1[C@H]2C[C@@H]3c4[nH]c5cc(OC)ccc5c4CCN3C[C@H]2C[C@@H](OC(=O)c2cc(OC)c(OC)c(OC)c2)[C@@H]1OC` [Reserpine]: the growth came out at 0.201 ± 0.0092 in test [1]; 0.333 ± 0.032 in test [2] (setting [7]); 0.191 ± 0.0062 in test [2] (setting [8]); 0.245 ± 0.0092 in test [3] (setting [9]); 0.3 ± 0.038 in test [3] (setting [10]); 0.467 ± 0.014 in test [4]. Besides, the results for the growth in test [5] (setting [11]) and in test [5] (setting [12]) were 0.408 ± 0.013 and 0.112 ± 0.076, respectively.

For the compound `O=C(Nc1cccc2c(=O)cc(-c3nnn[nH]3)oc12)c1ccc(OCCCCc2ccccc2)cc1` [Pranlukast], the growth in test [1] worked out at 0.23 ± 0.0033; in test [6] (setting [13]), 0.238 ± 0.0077; in test [6] (setting [14]), 0.196 ± 0.0094; in test [6] (setting [15]) it was 0.227 ± 0.0058; in test [6] (setting [16]) it was 0.144 ± 0.0097; in test [6] (setting [17]), 0.178 ± 0.0095. The growth in test [2] (setting [7]) was determined as 0.236 ± 0.0051; in test [2] (setting [8]), 0.238 ± 0.014; in test [5] (setting [11]) it was 0.424 ± 0.0063; in test [5] (setting [12]) it was 0.308 ± 0.013.

Take `CC(C)(C)NC[C@H](O)COc1nsnc1N1CCOCC1` [Timolol maleate salt]: the growth in test [1] stood at 0.2306 ± 0.00072; in test [6] (setting [13]), 0.306 ± 0.0088; in test [6] (setting [14]), 0.252 ± 0.0061; in test [6] (setting [15]) it was 0.198 ± 0.0053; in test [6] (setting [16]), 0.172 ± 0.0044; in test [6] (setting [17]), 0.151 ± 0.006. The growth is 0.451 ± 0.021 in test [2] (setting [7]), 0.432 ± 0.019 in test [2] (setting [8]), 0.401 ± 0.015 in test [5] (setting [11]) and 0.32 ± 0.021 in test [5] (setting [12]).

`CCCCCN(C)CCC(O)(P(=O)(O)O)P(=O)(O)O` [Ibandronate sodium]: the growth in test [1] was determined as 0.245 ± 0.0075; in test [2] (setting [7]) it was 0.364 ± 0.022; in test [2] (setting [8]), 0.448 ± 0.015; in test [3] (setting [9]), 0.206 ± 0.0027; in test [3] (setting [10]) it was 0.232 ± 0.035; in test [4] it was 0.462 ± 0.035. Besides, the growth in test [5] (setting [11]) is 0.422 ± 0.01; in test [5] (setting [12]), 0.358 ± 0.014.

Consider `Nc1ccc(S(=O)(=O)Nc2cnc3ccccc3n2)cc1` [Sulfaquinoxaline sodium salt], for which the growth came out at 0.221 ± 0.0039 in test [1]; 0.266 ± 0.02 in test [6] (setting [13]); 0.171 ± 0.004 in test [6] (setting [14]); 0.21 ± 0.0087 in test [6] (setting [15]); 0.1074 ± 0.00085 in test [6] (setting [16]); 0.137 ± 0.0051 in test [6] (setting [17]). In addition, the growth in test [2] (setting [7]) stood at 0.289 ± 0.073; in test [2] (setting [8]), 0.396 ± 0.028; in test [5] (setting [11]), 0.419 ± 0.0091; in test [5] (setting [12]), 0.297 ± 0.0077.

In the case of `N=C(N)NC(=N)NCCc1ccccc1` [Phenformin hydrochloride], the growth was determined as 0.2497 ± 0.002 in test [1]; 0.378 ± 0.07 in test [2] (setting [7]); 0.405 ± 0.067 in test [2] (setting [8]); 0.203 ± 0.0056 in test [3] (setting [9]); 0.211 ± 0.012 in test [3] (setting [10]); 0.469 ± 0.053 in test [4]. The growth came out at 0.416 ± 0.0069 in test [5] (setting [11]) and 0.3729 ± 0.003 in test [5] (setting [12]).

For the compound `Cc1ncc([N+](=O)[O-])n1CCO` [Metronidazole], the growth in test [1] was determined as 0.244 ± 0.0028; in test [2] (setting [7]) it was 0.378 ± 0.03; in test [2] (setting [8]), 0.378 ± 0.013; in test [3] (setting [9]), 0.202 ± 0.015; in test [3] (setting [10]), 0.264 ± 0.052; in test [4] it was 0.426 ± 0.033. Moreover, the growth in test [5] (setting [11]) is 0.394 ± 0.021; in test [5] (setting [12]), 0.347 ± 0.038.

As to `CN(Cc1cc(Br)cc(Br)c1N)C1CCCCC1` [Bromhexine hydrochloride], the growth in test [1] stood at 0.0422 ± 0.0023; in test [6] (setting [13]), 0.0459 ± 0.0083; in test [6] (setting [14]), 0.04107 ± 0.00031; in test [6] (setting [15]) it was 0.0454 ± 0.0014; in test [6] (setting [16]), 0.0423 ± 0.00059; in test [6] (setting [17]) it was 0.0454 ± 0.00098. Further, the growth was 0.194 ± 0.028 in test [2] (setting [7]), 0.0472 ± 0.0019 in test [2] (setting [8]), 0.0619 ± 0.0019 in test [5] (setting [11]) and 0.0553 ± 0.0034 in test [5] (setting [12]).
